The values below come from PubChem BioAssay (NCATS).

Assay [1] in a line: qHTS Assay for Identifying Gametocytocidal Compounds (AID 743244; active = well fitted curve in the direction sought with a large enough effect; an effect the other way counts as inactive or inconclusive;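 also: % is scaled to controls: 0 for no effect and ±100 for the full control effect; actives lower the fluorescent signal which means gametocytes are killed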). To be noted: P. falciparum 3D7 stage III-V gametocytes, alamarBlue, 72 h; max response: stronger effect = lower value. The procedure, abridged:
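Stage III–V gametocytes of P. falciparum 3D7 were seeded at 20,000 cells/well onto pre-dispensed compounds. After 72 h, 37 °C, 5% CO2, alamarBlue was added for another 24 h.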
(In general: In qHTS, concentration-response curves come from the screen itself.)

A short description of assay [2]: qHTS profiling for inhibitors of Plasmodium falciparum (3D7) proliferation (AID 743322).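 Also: infected erythrocytes exposed to compound for 72 h before lysis; 100% = DMSO vehicle wells and 0% = 0.29 µM artemisinin.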 To be noted: P. falciparum 3D7 proliferation; at 28.7 µM (top of the series) unless noted. In outline:
(§1)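 Parasite DNA was quantified by SYBR Green I fluorescence (ex 485, em 535 nm) after overnight lysis in saponin/Triton buffer at room temperature. Cultures at 0.3% parasitemia and 2.5% hematocrit were first exposed to compound for 72 h at 37 C; signals were normalised to artemisinin (0.29 uM) and vehicle wells.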

The nature of assay [3]: qHTS profiling for inhibitors of Plasmodium falciparum (DD2) proliferation (AID 743323). As to conditions: lower = more inhibition; at 28.7 µM (top of the series) unless noted. The procedure, abridged:
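1536-well qHTS; infected RBCs 0.3% parasitemia/2.5% Hct final; cpd 72 h 37 C 5% CO2; lysis buffer + SYBR Green I, o/n RT dark; FI 485/535; norm. to 0.29 uM artemisinin and DMSO, plate-stack corrected.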

The nature of assay [4]: qHTS profiling for inhibitors of Plasmodium falciparum (HB3) proliferation (AID 743324; active = well fitted curve in the direction sought with a large enough effect; an effect the other way counts as inactive or inconclusive;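 also: 100% = DMSO vehicle wells and 0% = artemisinin-treated control wells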). To be noted: Plasmodium falciparum HB3 blood-stage proliferation; at 28.7 µM (top of the series) unless noted. In outline: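 SYBR Green fluorescence (485 ex/535 em) of lysed cultures, incubated overnight at room temperature in the dark, quantifies parasite DNA. Infected erythrocytes at 0.3% parasitemia and 2.5% hematocrit were exposed 72 h; values normalized to DMSO and 0.29 uM artemisinin controls.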

Assay [5] in a line: qHTS profiling of the MIPE4 collection as inhibitors of Plasmodium falciparum (3D7) proliferation (AID 743344).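 Also: scaled between DMSO vehicle wells and 0.29 µM artemisinin as full inhibition.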 As to conditions: P. falciparum 3D7 in erythrocytes, SYBR Green DNA fluorescence, 72 h; at 28.5 µM (top of the series) unless noted. In outline: as §1
The nature of assay [6]: qHTS profiling of the MIPE4 collection as inhibitors of Plasmodium falciparum (DD2) proliferation (Rep 2) (AID 743346). To be noted: P. falciparum Dd2 in erythrocytes, SYBR Green DNA, 72 h; at 28.5 µM (top of the series) unless noted. The procedure, abridged:
as §1

The nature of assay [7]: Cell Proliferation Assay Versus the ED40515 IL2 Independent ATL cell lines (AID 1053194; calls by dose curve). To be noted: ED40515 IL2-independent ATL cells. In outline: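 CellTiter-Glo luminescence, read after 15 min at RT, gave viability of IL-2-free ED40515 cells (1000/well, RPMI plus 5% FBS) following 48 h drug exposure at 37C. Control wells held DMSO or 9.2 uM bortezomib.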
Assay [8] is described as follows: High-throughput drug toxicity screening in the BPDCN cell line Gen2.2 (AID 1224824).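 Also: cells exposed to compounds for 48 h before reading.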 As to conditions: Gen2.2 BPDCN cells; at 45.8 µM (top of the series) unless noted. The procedure, abridged:
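Gen2.2 cells (500/well) in phenol red-free RPMI with 10% FBS were exposed to compounds for 48 h at 37 °C, 5% CO2. Viability was read by CellTiter-Glo luminescence and normalized to DMSO (100%) and 9.2 uM bortezomib (0%).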

Assay [9] in a line: High-throughput drug toxicity screening in the BPDCN cell line Cal-1 (AID 1224825). To be noted: Cal-1 BPDCN cell viability, qHTS; at 45.8 µM (top of the series) unless noted. The procedure, abridged:
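CellTiter-Glo luminescence after 48 h compound exposure; percent activity scaled with DMSO as 100% and bortezomib (9.2 uM final) as 0%. Cal-1 cells seeded at 500/well in RPMI, 10% FBS, no phenol red.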

A short description of assay [10]: qHTS assay for measurement of the activity of small molecule inhibitors on Zika virus induced Caspase-3 activity in human iPSC derived neural progenitor cells (hNPCs) (AID 1224857; active = well fitted curve in the direction sought with a large enough effect; an effect the other way counts as inactive or inconclusive; also: % of control where 0% means no effect; nearly all actives have a fitted effect of over 65% in size). In outline:
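Values are percent inhibition of virus-induced caspase-3/7 signal, scaled between uninfected cells and ZIKV-infected cells. Infection used 2 FFU/cell for 6 h after 1 h compound exposure.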

Assay [11] can be described thus: qHTS assay for measurement of the activity of small molecule inhibitors on Zika virus induced Caspase-3 activity in human astrocytoma cells (AID 1224859; active = well fitted curve in the direction sought with a large enough effect; an effect the other way counts as inactive or inconclusive;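 also: plate controls were ZIKV-infected untreated cells for no effect and uninfected cells for full effect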). In outline:
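Compound added 1 h pre-infection; ZIKV 2 FFU/cell on SNB-19 cells, 6 h, 37 C/5% CO2. Caspase-Glo 3/7 luminescence; values as % inhibition of ZIKV-induced caspase activity.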

Assay [12] is described as follows: qHTS Screen of the MIPE 4.0 Collection Against Ewings Sarcoma (RDES) (AID 1259252; active = well fitted curve in the direction sought with a large enough effect; an effect the other way counts as inactive or inconclusive; also: potency is read from the fitted curve at half-maximal effect; nearly all actives have a fitted effect of over 35% in size). The procedure, abridged:
(§2)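 Viability screen: 48 h incubation at 37C, 95% humidity, 5% CO2 with serially titrated compound, followed by CellTiter-Glo readout.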

Assay [13] in a line: qHTS Screen of the MIPE 4.0 Collection Against Ewings Sarcoma (TC71) (AID 1259253; active = well fitted curve in the direction sought with a large enough effect; an effect the other way counts as inactive or inconclusive; also: potency is read from the fitted curve at half-maximal effect; nearly all actives have a fitted effect of over 40% in size). The procedure, abridged: as §2
The nature of assay [14]: qHTS profiling of the MIPE4 collection as inhibitors of Plasmodium falciparum (DD2) proliferation (AID 743345). As to conditions: P. falciparum Dd2 in erythrocytes, SYBR Green DNA, 72 h; at 28.5 µM (top of the series) unless noted. The procedure, abridged: as §1
A short description of assay [15]: qHTS Screen of the MIPE 4.0 Collection Against Ewings Sarcoma (EW8) (AID 1259255; active = well fitted curve in the direction sought with a large enough effect; an effect the other way counts as inactive or inconclusive;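 also: 100% = DMSO-treated cells and 0% = medium-only wells without cells; nearly all actives have a fitted effect of over 35% in size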). In outline: as §2
Assay [16] is described as follows: qHTS profiling of the MIPE4 collection as inhibitors of Plasmodium falciparum (HB3) proliferation (AID 743347).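 Also: plate controls were DMSO vehicle wells for no effect and artemisinin wells for full effect.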 To be noted: P. falciparum HB3 in erythrocytes, SYBR Green DNA, 72 h; at 28.5 µM (top of the series) unless noted. The procedure, abridged: as §1
Assay [17] can be described thus: Cell Proliferation Assay Versus the ED40515 IL2 Dependent ATL cell lines (AID 1053195; calls by dose curve). As to conditions: ED40515 IL2-dependent ATL cells. The procedure, abridged: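 CellTiter-Glo luminescence (15 min, RT) measured viability after 48 hours at 37C; cells were ED40515 +IL2, 1000/well, in phenol red-free RPMI with 5% FBS. Controls: DMSO and 9.2 uM bortezomib.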

Structures are written as SMILES. Records with an inconclusive call do not appear. Active and inactive are the calls of the source. Unless noted, no rule for the calls is given here.

Take `CCCS(=O)(=O)Nc1ccc(F)c(C(=O)c2c[nH]c3ncc(Cl)cc23)c1F`: in assay [1], the max response was 35.4% (inactive). The remaining parasite growth % (stronger effect = lower value) in assay [2] stood at 90.9%. The activity, percent of control in assay [3] is 83.1%. In assay [4], the remaining proliferation (% of control), lower = more inhibition was 55.7%. The parasite growth, % of DMSO control in [5] came to 51.6%. Moreover, in assay [6], the parasite growth, % of control (lower = inhibition) was determined as 80.8%. Further, the Potency in assay [7] was 13.2 µM (active); in assay [12] it was 14.8 µM (active); in [13] it was 18.7 µM (active). Moreover, the cell viability, % of control (lower = more cytotoxic) in assay [8] turned out to be 113%. Besides, the viability (% of control) in assay [9] was 17.1%. Moreover, the Potency result in assay [10] and in assay [11] was “inactive” throughout.

Regarding `COc1cc(F)c(F)c(Nc2ccc(I)cc2F)c1NS(=O)(=O)C1(C[C@H](O)CO)CC1`, the max response in [1] is 19.8% (inactive). Further, the remaining parasite growth % (stronger effect = lower value) in assay [2] was 83.5%. The activity, percent of control in assay [3] is 78.6%. The remaining proliferation (% of control), lower = more inhibition in assay [4] was determined as 39.5%. In [5], this compound yielded a parasite growth, % of DMSO control of 45.3%. Further, in assay [14], the parasite growth remaining, % of DMSO control (lower = more inhibition) is 71.1%. This compound gave a parasite growth, % of control (lower = inhibition) in assay [6] of 26.7%. Further, the Potency in [7] was 26.4 µM (active); in [12], 20.9 µM (active); in assay [13] it was 16.6 µM (active). Moreover, in assay [8], the cell viability, % of control (lower = more cytotoxic) was 27.8%. For the same compound, in assay [9], the viability (% of control) was 82.2%. The Potency entry in assay [10] and in assay [11] was “inactive” in each case.

Compound `Cc1cccc(-c2nn(C(=S)Nc3ccccc3)cc2-c2ccnc3ccccc23)n1` registered a remaining parasite growth % (stronger effect = lower value) in assay [2] of 91.2%. In assay [3], this compound gave an activity, percent of control of 87.9%. Moreover, the remaining proliferation (% of control), lower = more inhibition in assay [4] worked out at 79.6%. In addition, the parasite growth, % of DMSO control in assay [5] was 40.4%. Besides, the parasite growth, % of control (lower = inhibition) in assay [6] stood at 66.8%. Further, the Potency in assay [7] was 26.4 µM (active). Moreover, in assay [8], the cell viability, % of control (lower = more cytotoxic) amounted to 560%. The viability (% of control) in [9] is 91.8%. The Potency entry in assay [10], in assay [11] and in assay [15] was “inactive” each time.

As to `COc1ccc(-c2c(-c3ccc(O)cc3O)n[nH]c2C)cc1`, in [1], the max response is 3.95% (inactive). Moreover, in [2], the remaining parasite growth % (stronger effect = lower value) worked out at 1.98%. In addition, in assay [3], the activity, percent of control was 5.32%. In assay [4], the remaining proliferation (% of control), lower = more inhibition turned out to be 0.491%. The compound also yielded a parasite growth, % of DMSO control in assay [5] of 47% [at 57.5 µM]. This compound also came in with a parasite growth remaining, % of DMSO control (lower = more inhibition) in [14] of 61.8% [at 57.5 µM]. The compound also displayed a parasite growth, % of control (lower = inhibition) in [6] of 45.5% [at 57.5 µM]. Besides, the growth, % of control in assay [16] came out at 106% [at 57.5 µM]. The Potency in [7] is 23.5 µM (active); in [17], 2.09 µM (active). Also, in assay [8], the cell viability, % of control (lower = more cytotoxic) came to 96.4% [at 92.2 µM]. The same compound came in with a viability (% of control) in assay [9] of 61.9% [at 92.2 µM]. Further, the Potency result in assay [10] and in assay [11] was “inactive” in each case.
